From PubChem BioAssay
Rows were chosen to be rich in hits. Some 2.8% of all compounds tested hit in one or more screens of this group.
SENP8 block-1: SENP8 (human) protease inhibition | recombinant SENP8, Nedd8 substrate fluorescence | inhibition, % at 20 µM | 360,000 compounds, 0.64% hits; in the data active means inhibition mostly above about 40%, no sharp cut-off; inactive means mostly below about 27%
Target sequence (Q96LD8 whole entry, looked up): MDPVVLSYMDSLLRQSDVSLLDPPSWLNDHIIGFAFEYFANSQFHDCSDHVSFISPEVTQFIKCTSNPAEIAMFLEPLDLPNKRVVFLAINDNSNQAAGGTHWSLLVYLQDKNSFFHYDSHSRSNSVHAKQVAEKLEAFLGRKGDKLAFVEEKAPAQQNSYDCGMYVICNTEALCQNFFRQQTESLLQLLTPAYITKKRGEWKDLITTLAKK
Platelet DG rel: modulates dense granule release in human platelets | 300,000 compounds, 0.22% hits | human platelet-rich plasma, SFLLRN dense granule ATP release, luminescence | inhibition, %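 (compounds screened at 7.5 µM in platelet-rich plasma)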;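 active means mean replicate score, as percent of positive control, at or above 50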
SENP6 block: SENP6 protease inhibition | Q9GZR1 | Recombinant SENP6 catalytic domain, aminoluciferin luminescence | inhibition, % at 10 µM | 330,000 compounds, 1.8% hits;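 active means inhibition above about 50% at the single tested dose, limit read from the data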;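 further: plate controls were DMSO wells with enzyme for no effect and DMSO wells lacking enzyme for full effect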
SENP7 inh: SENP7 protease inhibition; inhibition, % at 5 µM; AID 434973; recombinant SENP7, Z-RLRGG-aminoluciferin luminescence, 40 min; 330,000 compounds, 1.5% hits;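 active means inhibition above about 50% at the single test dose, limit read from the data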;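 further: plate controls were DMSO with enzyme for no effect and no enzyme buffer wells for full effect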
SENP8 block-2: SENP8 protease inhibition. purified SENP8, Z-RLRGG-aminoluciferin cleavage, luminescence. 330,000 compounds, 1.2% hits. inhibition, % at 10 µM. Q96LD8; in the data active means inhibition above about 50%
HSP90 refold inh: HSP90 refolding inhibition in rabbit reticulocyte lysate | luciferase refolding luminescence, 3 h | inhibition, % at 5.6 µM | 290,000 compounds, 0.91% hits;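 active means inhibition above the screen-wide mean plus 3 SD, computed separately per campaign, cut at about 16% in these data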;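 further: 0% = DMSO wells and 100% = 60 µM geldanamycin wells; inhibitors lower the luminescence because luciferase stays unfolded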
* hit, by the source's call; . = no result given.

SMILES	SENP8 block-1	Platelet DG rel	SENP6 block	SENP7 inh	SENP8 block-2	HSP90 refold inh
CC(=O)CSc1nc2ccccc2o1	25.8	-1.6	1.4	-11.4	-11.0	4.0
Cc1cc(C)n2nc(CNS(=O)(=O)c3ccc(F)c(C)c3)nc2n1	9.5	0.5	-6.2	-6.3	-4.9	-4.7
O=C(NCCO)c1ccc2nc(-c3ccco3)c(-c3ccco3)nc2c1	-192.5	-6.8	55.9*	23.0	37.3	1.9
CN=c1sc2c(n1C)C(=O)c1ccccc1C2=O	73.2*	.	.	.	.	.
Cc1nn(C2CCS(=O)(=O)C2)c(C)c1CN(C)C(=O)c1ccc(S(=O)(=O)N(C)C)cc1 (stereo unspecified)	2.0	.	6.3	0.4	5.5	.
Cc1ccc(S(=O)(=O)NCCC(=O)OCC(=O)NC(=O)c2cccn2C)cc1	-0.8	61.2*	5.7	2.7	2.3	-0.9
CC(=O)Oc1ccc(NC(=O)Cc2ccccc2)cc1	12.4	31.9	-9.1	-2.9	-10.3	-1.7
COC1=CC(=O)c2nc(Cl)ccc2C1=O	87.8*	.	.	.	.	.
O=C1c2cc(CO)cc(O)c2C(=O)c2c(O[C@@H]3OC(CO)[C@@H](O)[C@@H](O)[C@@H]3O)cccc21 (stereo partly specified)	54.0*	7.5	8.1	-1.2	-4.9	.
CCCSCCCNC(=O)Cn1c(=O)c2cccn2c2ccccc21	-0.9	-1.2	-2.1	2.8	-2.1	-0.3
NS(=O)(=O)c1ccc(N=Nc2c(O)ccc3ccccc23)cc1	18.0	17.1	10.5	3.4	0.1	3.3
N#C/C(=N\O)c1nc2ccccc2s1	7.3	1.5	-19.4	-8.5	-12.9	6.5
CCCN(CC(=O)Nc1ccccc1OC)C(=O)CCNC(=O)c1ccccc1OC	19.4	2.1	11.9	-0.7	-0.2	.
CC1(C)Cc2c(sc(NC(=O)C3CC(Cl)=CCC3C(=O)O)c2C#N)CO1 (stereo unspecified)	5.8	5.2	-6.6	-0.7	-0.8	-1.1
Cc1cc2c(cc1C)-c1nnnn1C(N1CCCCC1)C(=O)N2 (stereo unspecified)	15.1	.	.	.	.	.
Cc1ccc(-c2nnc(COC(=O)c3ccco3)o2)cc1	-1.2	16.9	40.6	41.0	14.1	6.0
O=C(Cn1cc(SCc2ccccc2Cl)c2ccccc21)N1CCOCC1	10.7	-15.0	74.6*	40.1	42.9	-1.0
COc1cc(CCNC2=CC(=O)c3ncccc3C2=O)ccc1O	96.8*	.	.	.	.	.
COC(=O)c1ccc2nc(-c3ccc(F)cc3)c(Cc3ccccc3C(F)(F)F)n2c1	-375.0	.	.	.	.	.
O=C(Nc1cccc(-c2nc3ncccc3o2)c1)c1sc2cc(Cl)ccc2c1Cl	-53.1	0.7	10.0	2.4	3.2	-0.5
O=C1/C(=C/c2ccc(Br)cc2)Oc2cc(O)ccc21	-299.2	4.0	56.1*	21.2	53.1*	-1.6
COc1ccc(-c2nc(-c3ccc(Br)o3)no2)cc1OC	2.2	-2.2	3.2	14.4	10.0	-3.1
CC(=O)N1CCc2c(sc(NC(=O)C3CC3)c2-c2nc3ccccc3s2)C1	-353.0	20.8	68.0*	26.5	26.2	-0.9
O=C1c2ccccc2-c2c1nc1c([n+]2[O-])CCCC1	41.5*	-3.8	-0.8	8.6	-1.8	0.6
Cc1ccc2c(c1)N=C(c1ccccc1)CC(C(Cl)Cl)=N2	-171.0	11.0	73.6*	0.8	53.4*	11.5
SMILES	SENP8 block-1	Platelet DG rel	SENP6 block	SENP7 inh	SENP8 block-2	HSP90 refold inh
CC(=O)Nc1cccc(OCC(=O)NC(C)c2ccc3ccccc3c2)c1 (stereo unspecified)	12.2	-18.1	-35.8	-8.0	-0.2	-0.9
O=C(O)c1ccc(N=Nc2c(O)[nH]c3ccc(Br)cc23)cc1	38.2	6.3	57.1*	62.0*	69.5*	18.1*
COC1=CC(=O)c2c(ccc3ncnc(N)c23)C1=O	83.7*	.	.	.	.	.
CCNC(=O)C1CCCN(C(=O)c2cccc(C#N)c2)CC1 (stereo unspecified)	6.5	.	.	.	.	.
O=C(Nc1ccc(Br)cn1)c1cccc(C(=O)Nc2ccc(Br)cn2)c1	10.0	-2.3	4.6	-11.8	-7.5	10.0
N#Cc1ccc(Cl)cc1NC(=O)CSc1nc2nc(-c3cccs3)cc(C(F)(F)F)c2c(=O)[nH]1	.	-0.3	-29.0	-11.9	-6.0	-1.4
Cc1ccc(N2CCC3CC2c2cc(-c4ccc(C(F)(F)F)cc4)ccc23)cc1 (stereo unspecified)	9.1	.	.	.	.	.
